Only some compounds are listed: those with a hit (about 2.8% of all), similar ones and a draw of the others.
TWEAK Fn14 block = inhibitors of TWEAK-Fn14 interaction signaling | TWEAK-stimulated Fn14 reporter cells, luciferase luminescence, 8 h | inhibition, % at 10 µM | AID 1159606 | 2% of 360,000 active; in the data active = inhibition above about 50%
PAX8 inh HTS = PAX8 transcriptional activity inhibition; inhibition, % at 12.6 µM; 1.2% of 360,000 active; AID 652154; RMG-I TPO-luciferase reporter, SteadyGlo, 24 h;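 active = mean replicate inhibition at least 60% with every replicate also reaching 60%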;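 also: luciferase light reporting Pax8 driven TPO promoter activity; plate controls were median of neutral control wells for no effect and mitoxantrone controls for full effect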
LGR2 inh = Drosophila LGR2 receptor signaling inhibition. HEK293 LGR2, CRE-luciferase, bursicon-stimulated, 4 h. inhibition, % at 9.99 µM. 0.35% of 380,000 active. AID 720647;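 active = drop in luminescence signal, shown as inhibition above about 50% in the replicate tests, limit read from the data, passing the limit was not always enough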;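 also: agonist challenge used bursicon conditioned medium at about half maximal strength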
TROY signal inh = TROY signaling inhibition | Q293 LMP1-TROYcd NF-kB luciferase reporter, 4 h | inhibition, % at 10 µM | 0.98% of 360,000 active | AID 1347056;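 active = compounds whose plate-normalised and pattern-corrected inhibition of the luciferase reporter signal at the single screening dose is 50% or more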
EWS-Fli inh = inhibitors of EWS/Fli oncoprotein transcriptional activity. A673 NR0B1-luciferase reporter, viability-normalised. inhibition, % at 12.6 µM. 0.67% of 350,000 active;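 active = mean inhibition of at least 50% after viability correction, with every replicate also passing that limit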;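 also: firefly luciferase signal divided by Alamar Blue viability fluorescence both relative to DMSO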
* hit, by the source's call; . = no result given; ! = not active in a repeat.

SMILES	TWEAK Fn14 block	PAX8 inh HTS	LGR2 inh	TROY signal inh	EWS-Fli inh
O=C(C1CC(=O)N(c2ccc3c(c2)OCCO3)C1)N1CCN(S(=O)(=O)c2ccccc2F)CC1 (configuration not stated)	83.5*	5.8	3.2	49.4	30.6
Cc1ccc(O)c(-c2[nH]ncc2C(=O)c2ccc(Cl)cc2)c1	34.3	-9.9	11.3	-4.5	4.9
Cc1csc(NC(=O)c2cccnc2)n1	82.6*	-50.2	-4.7	-18.5	-29.7
CCOc1ccc(CCNC(=O)CSc2nnnn2C)cc1OCC	-11.6	9.0	7.0	15.6	5.6
O=C(c1cc(=O)c2ccccc2o1)N1CCCc2ccccc21	51.7*	.	.	27.9	.
CC(C)C#Cc1cnc2c(c1)C(=O)N([C@@H](C)CO)C[C@H](C)[C@@H](CN(C)C(=O)c1ccccn1)O2	.	.	-7.4	.	-6.9
CC(=O)c1c(C)[nH]c(C(=O)OCC(=O)Nc2ccc(Cl)cc2[N+](=O)[O-])c1C	63.8*	35.8	-0.6	44.1	13.0
O=C(c1ccsc1)N1CCCC(N2CCN(c3ccccc3F)CC2)C1 (configuration not stated)	94.7*	-21.8	0.0	-9.2	.
Cc1ccc(C2=NOC(=O)/C2=C\C=C\c2ccccc2)cc1	-22.4	18.7	25.5	33.7	53.9*
CCCNC(=O)N(C)C[C@@H]1Oc2ncc(C#CCC(C)C)cc2C(=O)N([C@@H](C)CO)C[C@@H]1C	.	-6.3	10.6	.	4.0
O=S(=O)(N[C@H]1CC[C@H](CCn2cc(-c3cccnc3)nn2)O[C@H]1CO)c1ccccc1	.	-1.9	-10.8	.	3.3
CC(=O)c1cc(NC(=O)c2ccc(C)cc2)c(=O)oc1/C=C/N(C)C	-0.3	.	.	54.3*	.
Cc1ccc(/C(O)=C2/C(=O)C(=O)N(CCN3CCOCC3)C2c2ccccn2)cc1 (configuration not stated)	-25.8	-27.6	.	-22.8	.
COc1cc2c(cc1OC)C(=O)N1[C@H]3c4cc(Cl)ccc4OC[C@@H]3[C@H](c3ccccc3)[C@]1(C)C(=O)N2	17.8	26.1	-2.3	10.3	56.3*
N#C[C@H]1[C@@H](c2ccc(C#Cc3ccc(F)cc3)cc2)[C@H](CO)N1C(=O)C1CCCC1	.	86.9*	0.5	.	28.4
COc1cccc(NC(=O)c2nc(S(C)(=O)=O)ncc2Cl)c1	74.4*	11.3	1.5	53.0*	59.1*
N#Cc1ccc(-c2ccc(C3[C@@H]4CN(C(=O)c5ccc6c(c5)OCO6)C[C@H]3N4)cc2)cc1 (some centres not stated)	.	90.9*!	2.3	.	-7.8
CN(C)S(=O)(=O)c1cccc(NC(=O)COc2ccccc2C(=O)Nc2ccccc2)c1	51.2*	37.8	45.4*	38.9	13.5
O=C(Nc1ncc(Cc2cccc([N+](=O)[O-])c2)s1)c1ccco1	-24.6	-129.9	-44.6	-36.3	-54.9
C=CCNc1nc(-c2sc(NC(=O)C(C)(C)C)nc2C)c(-n2cc(-c3ccccc3)nn2)s1	57.5*	20.4	36.5	15.9	1.4
Cc1nnc(N/N=C/c2ccccc2C(F)(F)F)n1N	-10.0	84.8*	4.5	11.7	-6.4
CCCc1cc(C(=O)Nc2sc3c(c2C#N)CCC3)no1	99.9*	6.4	-22.8	-27.7	-10.7
CCS(=O)(=O)Nc1ccc2c(c1)C(=O)N(C)[C@H]1CC[C@@H](CC(=O)Nc3ccccc3)O[C@@H]1CO2	.	2.4	3.6	.	-5.9
CN1C(=O)c2cc(NC(=O)Nc3ccc(F)cc3)ccc2OC[C@H]2O[C@@H](CC(=O)NC3CCC3)CC[C@H]21	.	61.8*	-6.4	.	-3.9
C/C=C/c1cnc2c(c1)C(=O)N([C@H](C)CO)C[C@H](C)[C@@H](CN(C)C(=O)c1cnccn1)O2	.	-1.4	-2.1	.	0.7
O=C(Nc1cccc(Br)c1)Oc1cccc2cccnc12	0.1	10.6	-3.5	-14.4	-7.9
COCc1cn(CC[C@@H]2CC[C@H](NC(=O)c3ccc(F)cc3)[C@H](CO)O2)nn1	.	-7.7	-14.5	.	-1.1
CCN(CC)S(=O)(=O)c1ccc(/C=C/C(=O)Nc2ccc(F)c(F)c2F)cc1	39.1	-17.0	-14.6	6.7	.
N#Cc1ccc(NC(=O)Nc2cccc(C#N)c2)cc1	-33.7	0.6	11.1	28.4	-1.0
CCOc1ccc(C(=O)NCCc2ccccc2)cc1	77.3*	.	78.2*	51.5*	58.7*
